# Vaccinia Venus – vaccinia inhibition (Venus reporter). AID 720580. Potency, µM (titrated, usually from 36.5 µM), for inactives: at the highest dose activity change, negative = inhibition, actives largely listed as inhibitors. Vaccinia virus Venus reporter expression, fluorescence. actives 0.46% (n = 330,000); calls by dose curve; tested in A549 cells; also: % is scaled to controls: 0 for no effect and ±100 for the full control effect; nearly all actives have a fitted effect of over 30% in size
# SARS PLP yeast – blocks SARS-CoV papain-like protease in a yeast assay. S. cerevisiae expressing SARS-CoV PLpro, growth rescue. Potency, µM (titrated, usually from 32.9 µM), without a hit: at the top dose activity, positive = growth rescue, actives largely listed as activators. actives 0.19% (n = 330,000). AID 485353; calls by dose curve; also: 0% is about no effect; nearly all actives have a fitted effect of over 55% in size
# Vaccinia mCherry – vaccinia inhibition (mCherry reporter); Vaccinia virus mCherry reporter infection, fluorescence; Potency, µM (titrated, usually from 36.5 µM), for inactives: at the highest dose activity change, negative = inhibition, most hits filed as inhibitors; actives 0.63% (n = 310,000); AID 720579; calls by dose curve; tested in A549 cells; also: % is scaled to controls: 0 for no effect and ±100 for the full control effect; nearly all actives have a fitted effect of over 35% in size
# AmpC inh no detg – blocks E. coli AmpC beta-lactamase in detergent-free assay | P00811 | AmpC nitrocefin hydrolysis, absorbance 480 nm, 0.0001% Triton | Potency, µM (top dose mostly 57.1 µM), inactives show at the highest dose activity change, negative = inhibition, hits mostly inhibitors | actives 0.52% (n = 330,000);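 also: plate controls were no compound for no effect and no enzyme for full effect; nearly all actives have a fitted effect of over 20% in size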
# Target sequence (P00811 whole entry, looked up): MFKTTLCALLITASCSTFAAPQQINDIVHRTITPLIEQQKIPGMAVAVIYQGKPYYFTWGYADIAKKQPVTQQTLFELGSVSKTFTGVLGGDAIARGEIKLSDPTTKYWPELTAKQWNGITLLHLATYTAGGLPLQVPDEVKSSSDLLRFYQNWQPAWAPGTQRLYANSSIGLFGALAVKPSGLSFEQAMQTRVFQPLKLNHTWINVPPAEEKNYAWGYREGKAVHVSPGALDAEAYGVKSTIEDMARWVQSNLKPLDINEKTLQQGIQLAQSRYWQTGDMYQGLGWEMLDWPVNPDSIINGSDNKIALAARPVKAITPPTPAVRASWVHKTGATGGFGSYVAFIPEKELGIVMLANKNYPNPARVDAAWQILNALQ
#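 AmpC (5.3 nM in the dispensed reagent) in 20 mM phosphate pH 7.0 with 0.01% (detergent screen) or 0.0001% Triton X-100 was preincubated with compounds for 15 min at room temperature. Nitrocefin was then added from an 800 uM solution, and hydrolysis was followed at 480 nm.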
# AmpC detergent – inhibitors of E. coli AmpC beta-lactamase with detergent | Potency, µM (top dose mostly 114 µM), without a hit: at the top dose activity change, negative = inhibition, actives largely listed as inhibitors | AID 485294 | AmpC hydrolysis of nitrocefin, absorbance 480 nm, 0.01% Triton | actives 0.041% (n = 370,000);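 also: 0% = no-compound wells and -100% = no-enzyme wells; nearly all actives have a fitted effect of over 25% in size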
#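 20 mM phosphate pH 7.0 + 0.01% (detergent screen) or 0.0001% Triton X-100; 5.3 nM AmpC reagent; cpd preinc 15 min RT; nitrocefin (800 uM stock) to start; A480 q20 s × 4 min; Activity was normalised to no-enzyme and no-compound control wells.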
# AMA1 RON2 block – disrupts binding of P. falciparum AMA1 to RON2 | AlphaScreen AMA1-biotinylated RON2 peptide binding | actives 0.2% (n = 360,000) | Potency, µM (titrated, usually from 58.2 µM), inactives show at the top dose activity change, negative = inhibition, actives largely listed as inhibitors;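 also: 0% = vehicle wells and -100% = peptide control; nearly all actives have a fitted effect of over 45% in size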
#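 AMA1 (3D7) with his tag at 25 nM final met compounds first, then biotinylated RON2 peptide at 25 nM; detection used donor plus acceptor beads, 10 µg/mL apiece, read by AlphaScreen after 30 min at room temperature.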
# * marks the source's active call; other numbers are inactive results; i = inactive; ? = inconclusive; / = no result shown. Shown are actives, neighbours in structure and some others; about 1.3% of the full set was active somewhere. Unless noted, calls follow the shape of the dose curve; as a rule, active = well fitted curve in the direction sought with a large enough effect; inconclusive = small, poorly fitted or top-dose-only effect, or another doubt; inactive = no such curve, though single readings can be large; an effect the other way counts as inactive or inconclusive. Potency is read from the fitted curve at half-maximal effect.
SMILES,Vaccinia Venus,SARS PLP yeast,Vaccinia mCherry,AmpC inh no detg,AmpC detergent,AMA1 RON2 block
CCCCCCCCCCCCCCCC[N+](C)(C)CCN(Cc1ccc(OC)cc1)c1ncccn1,13µM*,/,?,182%,?,-1%
CC(=O)O[C@H]1[C@@H](O)[C@H](O)[C@H](Oc2c(O)c(C)c3c4c2[C@@H](C)CC[C@@H]4[C@@H](C)C[C@H]3C=C(C)C)O[C@H]1C,-19%,1%,-2%,175%,/,?
Cc1ncc2c(c1CNC(=O)c1ccc3c(c1)OCO3)CCN(C(=O)c1cnsn1)C2,-6%,/,-10%,/,/,/
CCOc1ccc(NS(=O)(=O)c2cnc(Cl)c(Cl)c2)cc1,13µM*,-40%,?,-18%,-1%,12%
CCCCCCCCCCn1c2c(c(=N)c3c1CCC3)CCC2,10µM*,-43%,13µM*,73%,10%,-6%
Cc1ccc(C(=O)NCC(C)(C)N2CCOCC2)s1,-11%,0%,-8%,-8%,1%,3%
CN(C)c1ccc(Cc2ccc(N(C)C)cc2)cc1,/,/,/,/,/,14µM*
CCCNC1=C(N(C(C)=O)c2cccc(F)c2)C(=O)c2ccccc2C1=O,13µM*,-21%,14µM*,3%,-4%,-19%
CCCCN(C(=O)CCOc1ccc(OCC)cc1)c1c(N)n(Cc2ccccc2)c(=O)[nH]c1=O,-13%,/,i,/,/,-13%
C(=C\c1ccc2ccccc2n1)/c1ccc2ccccc2n1,-4%,/,-6%,/,/,/
Cc1ccc(/C=N/NC(=O)c2cccc(S(=O)(=O)Nc3ccccc3Cl)c2)s1,-14%,14%,-3%,-24%,-15%,6%
COC(=O)N1C/C=C\C(c2ccc(OC)cc2)N(Cc2ccc(F)cc2)C(=O)C1 (stereo not given),-22%,-3%,-19%,171%,-3%,69%
COc1cccc(C(C)NC(=O)C2CCCC2)c1 (stereo not given),/,-3%,/,-9%,-11%,13%
S=C(c1cn(CCOc2ccccc2)c2ccccc12)N1CCCC1,?,-6%,?,-37%,0%,-22%
COc1ccc(/C=C/C(=O)c2c(C)cc(C)[nH]c2=O)c2ccccc12,?,-10%,8.9µM*,24%,-12%,-6%
Cc1cc(C(=O)CSc2nncs2)c(C)n1-c1ccc2c(c1)OCO2,-22%,-9%,-7%,0.28µM*,?,-17%
O=C(Nc1cccc(-c2ccc(N3CCOCC3)nn2)c1)c1ccc([N+](=O)[O-])cc1,-11%,-2%,i,32µM*,-7%,0%
Cc1ccc2nc(SCC(=O)N3CCC4(CC3)CC4C(=O)Nc3ccc(F)c(F)c3)[nH]c2c1 (stereo not given),-8%,/,-6%,/,/,/
O=C(O)c1ccc2c(c1)[C@@H]1C=CC[C@@H]1[C@H](c1ccccn1)N2,/,/,/,/,/,13µM*
O=[N+]([O-])c1cc(/C=N\Nc2nc(-c3ccccc3)cs2)ccc1O,2%,1%,?,25µM*,6%,15%
CC(O)(c1cccc(F)c1)c1nc(-c2ccc(Cl)cc2)cs1 (stereo not given),-10%,/,-10%,/,/,-2%
CCOc1ccc(C(=O)NC(=S)NC2CCCC2)cc1[N+](=O)[O-],-10%,8%,-8%,10µM*,?,44%
Cc1cccc(N=C2NC(=O)S/C2=C\c2ccco2)c1,-11%,5%,i,?,-8%,-6%
Brc1ccc(C2=CC(c3cccs3)n3ncnc3N2)cc1 (stereo not given),-2%,-19%,?,10µM*,-7%,-11%
N=C1C=CC(=C(c2ccc(N)cc2)c2ccc(N)cc2)C=C1,?,/,?,/,/,14µM*
NC(Cc1ccc(C(F)(F)F)cc1)c1csc(NC(=O)Nc2ccccc2Cc2ccccc2)n1 (stereo not given),13µM*,/,11µM*,/,/,71%
O=c1oc2ccccc2c2oc3cc(O)c(O)cc3c12,-29%,-1%,?,14µM*,-1%,-22%
CCCCn1nc2cc(C(=O)NCc3ccc4c(c3)OCO4)ccc2c1OCC,-19%,-4%,i,0.32µM*,3%,14%

# Screening results from PubChem.
